# The source made the active and inactive calls.
# What was measured:
# [1] = optical density shifts of acrAB sulA E. coli – strain DRC41, OD650, 48 h, E. coli filamentation inducer project, primary screen (AID 1152); details: higher = more signal, called active from +8 up or from −8 down;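 note: E. coli MC1000 strain DRC41 lacking acrAB efflux pump and sulA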
# [2] = probe aLefty1 binding on compound microarray – biochemical, small-molecule microarray, 635/667 nm fluorescence, primary screen (AID 1153); details: higher = more signal;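 note: score merges spot fluorescence with signal-to-noise ratio from the scanned slide images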
# [3] = plasmodial surface anion channel blockers, osmotic lysis – cell-based, P. falciparum Indochina, OD700, 1 h, primary screen (AID 1154); details: P. falciparum Indochina infected RBC osmotic lysis, higher = more signal, called active from +8 up or from −8 down
# [4] = plasmodial surface anion channel blockers, osmotic lysis – cell-based, P. falciparum Indochina, OD700, 2 h, primary screen (AID 1155);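 note: lysis reports solute entry through the parasite surface anion channel PSAC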; details: P. falciparum Indochina infected erythrocytes, higher = more signal, called active from +8 up or from −8 down
# [5] = changes in parasitized red cell lysis, either direction – P. falciparum Indochina, OD700, 3 h, PSAC antagonist project, primary screen (AID 1156); details: P. falciparum-infected erythrocytes, osmotic lysis, higher = more signal, called active from +8 up or from −8 down
# [6] = plasmodial surface anion channel blockers, osmotic lysis – cell-based, P. falciparum Indochina, OD700, 18 h, primary screen (AID 1157); details: P. falciparum Indochina infected erythrocytes, osmotic lysis OD700, 18 h; higher = more signal, called active from +8 up or from −8 down
# [7] = S6 kinase pathway phospho-S6 level changes – cell-based, A549, cytoblot, luminescence, serum-stimulated, primary screen (AID 1158); details: 5 h, higher = more signal;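 note: serum-stimulated A549 lung adenocarcinoma cells; signal is phosphorylated S6 detected by cytoblot immunostaining with HRP secondary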
# [8] = target: NADPH oxidase 2 (Homo sapiens) (UniProt P04839); assay: compounds shifting NOX2 Amplex Red fluorescence – cell-based, HEK293-NOX2, PMA-stimulated, NOX inhibitor project, primary screen (AID 1159); details: 45 min, higher = more signal, called active from +8 up or from −8 down; note: test concentration not given here
# Sequence of NADPH oxidase 2 (Homo sapiens) (P04839 whole entry, looked up): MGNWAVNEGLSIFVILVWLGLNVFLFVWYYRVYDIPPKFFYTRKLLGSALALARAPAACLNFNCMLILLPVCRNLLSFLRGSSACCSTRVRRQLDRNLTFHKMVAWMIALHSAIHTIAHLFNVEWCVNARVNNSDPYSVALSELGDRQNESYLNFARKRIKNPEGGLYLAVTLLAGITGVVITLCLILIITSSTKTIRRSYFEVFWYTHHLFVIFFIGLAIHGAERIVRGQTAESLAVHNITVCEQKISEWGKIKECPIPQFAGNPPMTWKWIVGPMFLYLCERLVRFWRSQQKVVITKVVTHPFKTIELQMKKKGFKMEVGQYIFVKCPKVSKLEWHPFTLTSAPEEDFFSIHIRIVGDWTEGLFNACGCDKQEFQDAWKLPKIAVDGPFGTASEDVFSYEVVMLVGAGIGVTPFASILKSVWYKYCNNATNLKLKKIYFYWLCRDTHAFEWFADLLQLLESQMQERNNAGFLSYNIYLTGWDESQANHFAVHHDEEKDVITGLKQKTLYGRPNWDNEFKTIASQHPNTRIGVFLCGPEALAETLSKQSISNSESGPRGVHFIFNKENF
# [9] = target: NADPH oxidase 4 (Homo sapiens) (UniProt Q9NPH5); assay: compounds shifting NOX4 Amplex Red fluorescence – cell-based, HEK293-NOX4, tetracycline-induced, NOX inhibitor project, primary screen (AID 1160); details: HEK293-NOX4, Amplex Red H2O2 fluorescence, 45 min; higher = more signal, called active from +8 up or from −8 down
# Sequence of NADPH oxidase 4 (Homo sapiens) (Q9NPH5 whole entry, looked up): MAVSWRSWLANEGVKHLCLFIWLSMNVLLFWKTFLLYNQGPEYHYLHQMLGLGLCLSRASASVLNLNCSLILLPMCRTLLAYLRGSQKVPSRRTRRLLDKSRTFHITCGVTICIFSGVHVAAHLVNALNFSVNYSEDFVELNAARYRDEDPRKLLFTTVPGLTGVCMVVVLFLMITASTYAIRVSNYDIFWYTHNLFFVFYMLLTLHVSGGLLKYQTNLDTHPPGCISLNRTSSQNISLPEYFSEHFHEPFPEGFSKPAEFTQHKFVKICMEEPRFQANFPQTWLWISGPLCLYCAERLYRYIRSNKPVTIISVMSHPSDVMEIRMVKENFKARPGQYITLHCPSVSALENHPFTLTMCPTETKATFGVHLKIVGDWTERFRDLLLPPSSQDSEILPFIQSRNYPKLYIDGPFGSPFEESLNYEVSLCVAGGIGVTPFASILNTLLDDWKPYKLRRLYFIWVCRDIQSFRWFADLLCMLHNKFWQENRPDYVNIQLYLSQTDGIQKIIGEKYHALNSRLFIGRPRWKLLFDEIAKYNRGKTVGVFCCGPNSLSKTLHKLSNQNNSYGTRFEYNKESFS
# [10] = target: NADPH oxidase 5 (Homo sapiens) (UniProt Q96PH1); assay: compounds shifting NOX5 Amplex Red fluorescence – cell-based, HEK293-NOX5, NOX inhibitor project, primary screen (AID 1161); details: HEK293-NOX5, ionomycin, 45 min, higher = more signal
# Sequence of NADPH oxidase 5 (Homo sapiens) (Q96PH1 whole entry, looked up): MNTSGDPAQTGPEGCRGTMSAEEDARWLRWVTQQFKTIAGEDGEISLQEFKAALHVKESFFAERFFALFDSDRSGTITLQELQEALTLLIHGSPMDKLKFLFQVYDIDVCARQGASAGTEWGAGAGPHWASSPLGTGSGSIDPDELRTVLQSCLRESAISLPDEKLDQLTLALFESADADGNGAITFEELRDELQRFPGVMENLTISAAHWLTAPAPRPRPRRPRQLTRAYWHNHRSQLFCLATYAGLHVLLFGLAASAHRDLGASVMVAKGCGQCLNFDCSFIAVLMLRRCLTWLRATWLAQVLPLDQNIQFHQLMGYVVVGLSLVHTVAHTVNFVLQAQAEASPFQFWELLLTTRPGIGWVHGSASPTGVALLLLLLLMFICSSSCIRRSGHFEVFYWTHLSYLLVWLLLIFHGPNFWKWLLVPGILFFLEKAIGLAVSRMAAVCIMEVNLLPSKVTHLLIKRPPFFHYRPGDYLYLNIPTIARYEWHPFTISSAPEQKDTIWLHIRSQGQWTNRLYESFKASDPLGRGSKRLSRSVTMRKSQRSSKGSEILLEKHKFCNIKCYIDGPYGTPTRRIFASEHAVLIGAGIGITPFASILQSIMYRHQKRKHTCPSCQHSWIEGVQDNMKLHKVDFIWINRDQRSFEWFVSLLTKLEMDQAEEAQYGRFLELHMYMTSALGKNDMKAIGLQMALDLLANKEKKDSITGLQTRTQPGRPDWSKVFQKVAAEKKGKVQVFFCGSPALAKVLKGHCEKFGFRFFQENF
# [11] = compound effects on lung adenocarcinoma cell viability – A549, calcein-AM fluorescence, 48 h, basal, profiling panel (AID 1162); details: higher = more signal; note: test concentration not given here
# [12] = compound effects on differentiated 3T3-L1 adipocyte viability – cell-based, 3T3-L1 adipocytes, calcein-AM fluorescence, 48 h, basal, profiling panel (AID 1163); details: 3T3-L1 adipocytes viability, higher = more signal; note: test concentration not given here
# [13] = compound effects on hepatocellular carcinoma cell viability – HepG2, calcein-AM fluorescence, 48 h, basal, profiling panel (AID 1164); details: higher = more signal; note: test concentration not given here
# [14] = compound effects on multiple myeloma cell viability – MM1S, calcein-AM fluorescence, 48 h, basal, profiling panel (AID 1165); details: higher = more signal;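 note: viability of MM1S multiple myeloma cells under basal unstimulated conditions; test concentration not given here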
# [15] = calcein-AM signal in unstimulated myeloma cells – cell-based, calcein-AM fluorescence, 48 h, PK04 Diversity Set, profiling panel (AID 1166); details: RPMI8226 myeloma viability, higher = more signal;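 note: cells grown under basal conditions without added stimulus; test concentration not given here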
# [16] = JC-1 mitochondrial signal, unstimulated HepG2 cells – cell-based, JC-1 fluorescence, 24 h, 100 nL compound, profiling panel (AID 1167); details: HepG2 mitochondrial potential, higher = more signal; note: test concentration not given here
# [17] = JC-1 mitochondrial signal, unstimulated adipocytes – cell-based, JC-1 fluorescence, 3T3-L1 adipocytes, 24 h, 100 nL compound, profiling panel (AID 1168); details: JC-1 mitochondrial fluorescence, higher = more signal, called active from +8 up or from −8 down; note: test concentration not given here
# [18] = JC-1 mitochondrial signal, unstimulated myeloma cells – cell-based, JC-1 fluorescence, RPMI8226, 24 h, 100 nL compound, profiling panel (AID 1169); details: JC-1 mitochondrial potential fluorescence, higher = more signal; note: test concentration not given here
# [19] = JC-1 mitochondrial signal, unstimulated MM1S myeloma – cell-based, JC-1 fluorescence, 24 h, 100 nL compound, profiling panel (AID 1170); details: MM1S mitochondrial potential, higher = more signal; note: test concentration not given here
# [20] = resazurin metabolic signal in A549 cells – cell-based, resazurin fluorescence, 24 h, PK04 Diversity Set, profiling panel (AID 1171); details: A549 viability, higher = more signal, called active from +8 up or from −8 down; note: test concentration not given here
SMILES,z-score [1],composite z-score [2],z-score [3],z-score [4],z-score [5],z-score [6],z-score [7],z-score [8],z-score [9],z-score [10],z-score [11],z-score [12],z-score [13],z-score [14],z-score [15],z-score [16],z-score [17],z-score [18],z-score [19],z-score [20]
CCN1C(=O)[C@H]2[C@H]3[C@H](O)[C@H](O)CC(=NO[C@H](C)c4cn([C@H](CO)Cc5ccccc5)nn4)[C@@H]3CC[C@H]2C1=O,-0.238 (inactive),-0.323,0.334 (inactive),0.15 (inactive),-0.0073 (inactive),0.123 (inactive),-0.598,0.384 (inactive),0.293 (inactive),-0.116,1.01,-0.922,0.211,-0.824,0.065,-0.471,-1.16 (inactive),0.271,-0.343,-1.13 (inactive)
CO[C@@H]1C=CCC(=O)N[C@@H](C)C(=O)OC[C@@H](NS(=O)(=O)c2ccc(C)cc2)[C@H](C)C=CCC(=O)OC[C@H]1C,-0.481 (inactive),-0.141,0.0412 (inactive),0.149 (inactive),-0.802 (inactive),0.109 (inactive),-0.327,-9.51 (active),0.732 (inactive),-0.0177,-0.533,0.37,0.495,-0.0903,-0.431,0.0105,0.0826 (inactive),-0.782,0.301,0.179 (inactive)
COC(=O)CC=C[C@@H](C)[C@@H](C=NOC[C@@H](O)COCc1ccco1)OC,0.245 (inactive),-0.202,0.202 (inactive),0.322 (inactive),-0.0838 (inactive),0.145 (inactive),0.564,-0.499 (inactive),0.024 (inactive),0.403,1.3,-0.921,0.436,0.195,0.598,-0.327,0.499 (inactive),0.501,-0.281,-0.329 (inactive)
CC(C)(C)N1C(=O)[C@H]2[C@H]3[C@H](O)[C@H](O)CC(=NNC(=O)OCc4ccccc4)[C@H]3CC[C@H]2C1=O,-1.57 (inactive),-0.0966,0.988 (inactive),-0.0262 (inactive),0.374 (inactive),-1.13 (inactive),0.827,-1.18 (inactive),-0.074 (inactive),-1.11,-1.13,1.11,-0.516,-0.269,-0.934,-0.639,-1.49 (inactive),-0.411,-0.823,0.321 (inactive)
CCOC(=O)[C@H](Cc1ccccc1)NC(=O)CCC1CC(OC(=O)NCc2cccc3ccccc23)CC2(CCCC(COC(=O)NCc3ccc4c(c3)OCO4)O2)O1 (stereo not given in full),1.21 (inactive),0.0686,0.509 (inactive),-0.255 (inactive),-0.336 (inactive),-0.12 (inactive),0.184,0.691 (inactive),0.538 (inactive),0.712,0.664,-0.171,0.78,0.505,-1.48,0.561,0.953 (inactive),-0.675,-0.239,-0.269 (inactive)
C=CC[C@@H]1C=C[C@H](ON=C(C)CCN2CCCCc3nc(C)c(C)cc32)[C@@H](CO)O1,-0.813 (inactive),-0.0547,1.07 (inactive),0.547 (inactive),0.325 (inactive),0.392 (inactive),-0.53,-0.953 (inactive),-0.352 (inactive),-0.424,0.275,-0.7,-0.389,0.475,-0.332,-0.874,-1.84 (inactive),-0.174,-0.514,-0.421 (inactive)
O=C1[C@H]2[C@H]3[C@H](O)[C@H](O)CC(=NOCc4ccccc4)[C@H]3CC[C@H]2C(=O)N1C1CCCCC1,-0.135 (inactive),-0.0222,21.3 (active),2.36 (inactive),0.43 (inactive),0.842 (inactive),-0.441,-0.622 (inactive),-1.09 (inactive),-4.07,0.519,-0.228,0.734,-0.618,-0.498,-1.3,0.028 (inactive),-0.16,-0.847,-0.329 (inactive)
CC(C)=CCCC(C)=CCON=C1C[C@@H](O)[C@@H](O)[C@@H]2[C@@H]3C(=O)N(c4cccc(Oc5ccccc5)c4)C(=O)[C@@H]3CC[C@H]12,0.349 (inactive),0.0363,2.26 (inactive),1.25 (inactive),0.17 (inactive),0.722 (inactive),0.34,-1.35 (inactive),0.0399 (inactive),-0.583,0.0267,-0.796,0.285,-1.97,0.504,-0.253,0.496 (inactive),-0.203,-0.907,0.533 (inactive)

# Source: PubChem BioAssay
